The whole screen tested about 310,000 compounds, of which about 1,000 (0.32%) were called active. The list is a sample of the results. Potency and affinity values are given separately. Values without a mark were called inactive. No rule for the calls is given here.
Test: Inhibition of PhoP regulon, Salmonella typhi GFP reporter cells, confirmation, 4 h (AID 1850);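 also: 0% = induced wells with vehicle and 100% = uninduced wells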
Details: Salmonella Typhi PhoP-promoter GFP reporter, fluorescence, at 50 µM, hits give high values

| SMILES | inhibition |
| --- | --- |
| CCOCCCN(C(=O)Cn1nnc(-c2ccc(C)o2)n1)C(C(=O)NCC1CCCO1)c1ccc(F)cc1 (stereo not given) | 5.95% |
| CN(C)/C=C1\C(=O)Oc2ccccc2C1=O | 20.1% |
| Cn1c(SCc2cccc(F)c2)nnc1-c1cnccn1 | -1.53% |
| O=C(NCc1cc(C(F)(F)F)cc(C(F)(F)F)c1)C1CC(c2ccccc2F)=NO1 (stereo not given) | -1.16% |
| CN1CCN(C(=O)c2cc3cc(Cl)ccc3[nH]2)CC1 | -3.23% |
| CCOC(=O)N1CCN(C(=O)c2cc3cc(F)ccc3[nH]2)CC1 | 7.38% |
| CCOC(=O)N1CCN(C(=O)c2cc3cc(Cl)ccc3[nH]2)CC1 | -18% |
| CN1CCN(C(=O)c2cc3cc(F)ccc3[nH]2)CC1 | 10.7% |
| COC(=O)c1c(O)cc(C(C)(C)C)n(-c2ccc(F)cc2)c1=O | -3.64% |
| Cc1ccc(Cn2c(=N)c(C(=O)NC3CCCC3)cc3c(=O)n4ccccc4nc32)cc1 | -16.4% |
| O=C(c1ccc(Br)cc1)N1CCN(Cc2ccccc2)CC1 | -4.12% |
| O=C(CCN1CCOCC1)c1ccc(Br)cc1 | 24.1% |
| COc1ccc(C(=O)CCN2CCN(c3ccc(OC)cc3)CC2)cc1 | 11.8% |
| O=C(NCCN1CCN(C(=O)c2ccc(Br)cc2)CC1)c1ccc(Br)cc1 | -4.36% |
| O=C(CCC(=O)N1CCN(c2ccccc2F)CC1)c1ccc(F)cc1 | 4.65% |
| O=C(CCN1CCN(c2ccccc2)CC1)Nc1ccc(Cl)cc1 | 11.6% |
| COc1ccc(C(=O)CCN2CCN(c3ccccc3F)CC2)cc1 | 8.74% |
| O=C(CCN1CCN(c2ccc([N+](=O)[O-])cc2)CC1)c1ccc(Cl)cc1 | -10.4% |
| C#Cc1ccc([C@@H]2C=C(C(=O)NCc3ccccc3)O[C@H](OCCCCO)C2)cc1 | -19.4% |
| CCCCn1c(N)c(N(CCC(C)C)C(=O)c2sc3nc4n(c(=O)c3c2C)CCC4)c(=O)[nH]c1=O | -5.32% |
| O=C(Nc1ccnn1C1CCN(CCCc2ccccc2)CC1)c1ccccc1 | -0.47% |
| O=C(CCN1C(=O)/C(=C/c2cccs2)SC1=S)Nc1ccc(C(=O)O)cc1 | 1.33% |

| SMILES | inhibition |
| --- | --- |
| Cc1cc(O)cc(O)c1C(=O)Cc1cscn1 | 5.71% |
| CCOC(=O)Nc1nc(C)c(C(=O)c2ccc(Cl)cc2)s1 | -3.7% |
| O=C1c2ccccc2C(=O)N1CCc1ccccc1 | 2.79% |
| CN1CCN(c2nc(C#N)cc(-c3ccccc3)n2)CC1 | 6.67% |
| CO[C@@]1(NC(=O)CSCC#N)C(=O)N2C(C(=O)O)=C(CSc3nnnn3C)CS[C@@H]21 | -5.33% |
| Cn1nnnc1SCC1=C(C(=O)O)N2C(=O)C(NC(=O)C3CC3c3ccccc3)C2SC1 (stereo not given) | -4.57% |
| CCc1nccn1CCC(=O)N1CCCC(Nc2ccc(F)cc2)C1 (stereo not given) | -1.62% |
| O=C1Nc2c(c(=O)[nH]c(=O)n2Cc2ccccc2)C1(NS(=O)(=O)c1ccccc1)C(F)(F)F (stereo not given) | -5.69% |
| NC1=NC[C@H](c2ccccc2)N1CC1CCCCC1 | -20.2% |
| NCCCC[C@H]1CN=C(N)N1CCCCC1CCCCC1 | 7.18% |
| NC1=NC[C@H](Cc2ccc(O)cc2)N1CC1CCCCC1 | 5.76% |
| CCCCN1C(N)=NC[C@@H]1c1ccccc1 | -18.5% |
| CCCCN1C(N)=NC[C@H]1Cc1ccc(O)cc1 | 1.82% |
| CCCCN1C(N)=NC[C@@H]1Cc1ccc(O)cc1 | -19.3% |
| NC1=NC[C@H](Cc2ccccc2)N1CC1CCCCC1 | 2.62% |
| CN(C)C1=NC[C@H](Cc2ccccc2)N1CCCC1CCCCC1 | 4.81% |
| O=[N+]([O-])c1cccc(-c2nc(-c3ccccn3)no2)c1 | 1.8% |
| Cc1ccc(S(=O)(=O)c2c[nH]c3cc4c(cc3c2=O)OCO4)cc1 | 7.08% |
| CCCCCOc1ccc(C(=O)NCC2(c3ccccc3)CCOCC2)cc1 | 4.92% |
| CCCC(=O)N1CCN(c2ccc(NC(=O)c3cccs3)cc2)CC1 | -2.61% |
| O=S(CCc1ccncc1)Cc1ccccc1 (stereo not given) | 4.99% |
| CCOC(=O)c1cnc2ccc(Br)cc2c1NCCO | -7.98% |

| SMILES | inhibition |
| --- | --- |
| COc1cccc(C(=O)Nn2cnnc2)c1 | 4.98% |
| COc1cc(C(=O)N2C[C@H]3CC[C@H]2C3)ccc1OC1CCN(C(C)=O)CC1 | -7.38% |
| Cc1ccc(-c2cc(C(F)F)nc(NCC3CCCO3)n2)cc1 (stereo not given) | -6.89% |
| CC1(N(O)/C=C2\C=CC=CC2=O)CCCCC1=O (stereo not given) | 0.16% |
| COc1ccccc1NC(=O)/C(=C\c1cccnc1)NC(=O)c1ccccc1 | -1.82% |
| Cc1cc(C)n(-c2nc(SCC(=O)O)c3c4c(sc3n2)CCCC4)n1 | 7.15% |
| Cc1cc(C)n(-c2nc(NCCCN(C)C)c3c4c(sc3n2)CCCC4)n1 | -3.88% |
| Cc1cc(C)n(-c2nc(NCCO)c3c4c(sc3n2)CCCC4)n1 | -17% |
| Cc1cc(C)n(-c2nc(SCCN(C)C)c3c4c(sc3n2)COC(C)(C)C4)n1 | -1.09% |
| Cc1c(N2C(=O)CSC2c2ccco2)c(=O)n(-c2ccccc2)n1C (stereo not given) | 13.9% |
| CCCC(=O)c1ccc(N2CCCC2)c(F)c1 | 0.25% |
| O=C(c1ccc(Cl)cc1)[C@@H]1[C@@H]2C(=O)N(c3ccc(Cl)cc3)C(=O)[C@@H]2C2c3ccccc3C=NN21 (stereo not given in full) | -0.55% |
| CC1(C)CC(NC(=S)NCc2ccco2)CC(C)(C)N1 | 0.38% |
| CCOc1ccc(CCNC(=O)C2CCCN(c3ncnc4c3nc3n4CCCCC3)C2)cc1 (stereo not given) | 3.25% |
| C=CCN(C(=O)c1csnn1)C(C(=O)NC1CCCCC1)c1ccc(C)cc1 (stereo not given) | 1.3% |
| Oc1cccc(C(Nc2nccs2)c2ccc3cccnc3c2O)c1 (stereo not given) | 3.51% |
| CCC(=O)NC(c1ccc(Cl)cc1Cl)c1ccc2cccnc2c1O (stereo not given) | -3.76% |
| CC(C)C(=O)NC(c1ccc(Cl)cc1Cl)c1ccc2cccnc2c1O (stereo not given) | -2.63% |
| Oc1c(C(Nc2ccccn2)c2ccccn2)ccc2cccnc12 (stereo not given) | 0.58% |
| COc1cccc(C(NC(C)=O)c2ccc3cccnc3c2O)c1 (stereo not given) | -0.84% |
| CC(=O)NC(c1ccc(C(C)C)cc1)c1ccc2cccnc2c1O (stereo not given) | 6.05% |

Source: PubChem BioAssay AID1850 (Southern Research Specialized Biocontainment Screening …, 2009)
